High-throughput results (PubChem)
A selection: hits, their analogues and other compounds. The true share with any hit is near 3.6%.
mHTT-CaM PPI inh: mHTT-calmodulin interaction abrogation; AlphaScreen His-mHTT/GST-CaM binding, luminescence; 190,000 compounds, 3.6% hits; P42858; inhibition, % at 15 µM;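 also: 0% = both proteins with DMSO and 100% = one protein alone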
Pf apPOL inh: Pf-apPOL DNA polymerase inhibition; AID 1794808; inhibition, % at 10 µM; 210,000 compounds, 0.25% hits; Recombinant Pf-apPOL, molecular beacon fluorescence, 1.5 h
Numbers without * were called inactive; i = inactive; x = not tested or not shown; ! = not confirmed by another sample. Rule as the data show it: active = inhibition above about 50%; inactive = the rest.

SMILES	mHTT-CaM PPI inh	Pf apPOL inh
CC(C)C(=O)NC1CCc2[nH]c3cc(Cl)cc(Cl)c3c2C1 (stereo not given)	68*	-2
O=C(CCCn1cnc([N+](=O)[O-])n1)Nc1cc(Br)ccc1O	4	5
O=C(Nc1ccc(F)cc1F)N1CCC2(CC1)Nc1cc(F)ccc1-n1cccc12	50	1
CCn1nccc1C(=O)N1CCC(c2nncn2-c2ccccc2)CC1	1	-6
Cn1c(COc2ccccc2)nn(C2c3ccccc3Oc3ccccc32)c1=S	54*	x
COc1cc(-c2nc(-c3ccsc3)c(-c3ccccc3)[nH]2)cc(OC)c1O	87*	-7
O=C(CCN1CCN(C2c3ccccc3-c3ccccc32)CC1)Nc1cccc(C(F)(F)F)c1	69*	0
COc1cc(/C=C2/SC(=Nc3ccc(O)cc3)NC2=O)ccc1O	31	-7
O=C1N(CC[C@@H](O)c2ccccc2)CCC12CCC(c1ccccc1)CC2 (stereo not given in full)	-3	-10
CCC(CO)NCC(O)Cn1c2ccccc2c2ccccc21 (stereo not given)	-3	-3
O=C(Nc1nnc(C2CC(=O)N(c3ccccc3)C2)o1)c1cccc(Cl)c1 (stereo not given)	61*	-2
Cc1ccc(N2C(=O)NC3CC2(C)Oc2ccc(Br)cc23)cc1 (stereo not given)	17	-1
Cc1n[nH]c(C)c1Sc1ccccc1N=Cc1ccc(C(=O)O)cc1	2	-3
CN(C)c1ncncc1N1CCC(C(=O)N2CCN(C3CCCCC3)CC2)CC1	1	-13
CC(C)n1c(-c2cccc(C(=O)N3CCOCC3)c2)nc2cccnc21	-2	-4
Cc1ccccc1Cn1cc(SCC(=O)NCc2ccco2)c2ccccc21	86*	-1
C1CCCC(NCCN2CCCCC2)CCC1	-12	-3
O=C(c1cccs1)N1CCCC(c2ccnc(-c3ccccc3)n2)C1 (stereo not given)	95*	-6
Cc1cccc(N2COc3ccc(Cl)cc3C2)c1C	96*	0
Cc1ccc(-n2c(CN3C(=O)c4ccccc4C3=O)nc3ccccc3c2=O)c(C)c1	-1	-4
COc1ccc(C(=O)Nc2nc3ccc(C)cc3s2)cc1[N+](=O)[O-]	2	-23
CC(C)C1C(=O)N(Cc2cn(CCC3OCCCO3)nn2)CCS(=O)(=O)N1Cc1ccc(-c2cccc(CO)c2)cc1 (stereo not given)	46	-7
O=[N+]([O-])c1cc(NC2OCC(O)C(O)C2O)ccc1S(=O)(=O)O (stereo not given)	-5	62*
O=C(Nc1nnc2ccccn12)c1ccccc1Br	100*	-3
COc1ccc(N=Cc2ccc(Cl)cc2)cc1Cl	19	-3
SMILES	mHTT-CaM PPI inh	Pf apPOL inh
COc1ccccc1C1=NN(C(=O)CN2CCCC2)C(c2ccc(C)cc2)C1 (stereo not given)	43	-5
COc1cc2c(cc1OC)C(C(=O)NCc1cccnc1)C1c3ccccc3CCN1C2=O (stereo not given)	-5	-4
CN(Cc1ccccc1)S(=O)(=O)c1ccc(C(=O)Nc2nc(-c3ccccn3)cs2)cc1	50	-3
COc1cc2c(cc1NC(=O)c1cc([N+](=O)[O-])ccc1OC)oc1ccccc12	-1	-2
O=C(NC1CC1)c1ccc(N2CCC(NCc3ccccc3O)C2)nc1 (stereo not given)	-5	4
O=C(Nc1cc(F)cc(F)c1)c1cccc(-c2cnc(N3CCCCC3)nc2)c1	-3	-1
COc1cccc(CN2CCc3c(cc(C(=O)Nc4ccc(F)cc4C)n3C)C2)c1	65*	-6
COc1ccc(OCC(=O)Nc2cccc(-c3nc4ncccc4o3)c2)cc1	3	5
CC1NC2(C(=O)N(C/C=C/c3ccccc3)c3ccccc32)C2C(=O)N(Cc3ccccc3)C(=O)C12 (stereo not given)	52*	-12
Oc1cccc2ccc(/C=C/c3ccccc3Cl)nc12	52*	5
COc1ccc2c(c1)-c1c(ssc1=S)C(C)(C)N2	88*	x
Cc1nc2cc(N)ccc2s1	0	8
Cc1ccc2[nH]c3c(c2c1)CC(NC(=O)CC(C)C)CC3 (stereo not given)	93*	0
OCCN(CCO)c1nc(N2CCCCC2)c2nc(N(CCO)CCO)nc(N3CCCCC3)c2n1	x	61*
Cc1ccc(/C=C(\C#N)c2[nH]nc(N)c2C#N)cc1	31	-1
COc1ccc(CNC(=O)Cc2ccccc2)cc1OC	-3	6
CCCn1cnnc1C1CCCN(Cc2scnc2C)C1 (stereo not given)	4	2
O=S(=O)(NCc1ccc2c(c1)OCO2)c1ccc2[nH]c3c(c2c1)CCCCC3	96*	-5
Cc1ccc(Cl)cc1NC(=O)Cc1ccccc1[N+](=O)[O-]	2	-6
COc1ccc(-n2c(C)cc(CN)c2C)cc1	64*	-1
O=C(CC(=O)c1ccccc1O)c1ccc(F)cc1	38	-4
COc1ccccc1N1COc2cc(C)c(Cl)c(C)c2C1	100*	-1
CCCCOc1ccc(C(=O)NCCC2(O)CCOC(C)(C)C2)cc1 (stereo not given)	3	-2
O=C(NCc1ccccn1)C1CCCN(c2nccnc2Sc2ccccc2)C1 (stereo not given)	3	-2
CC(C)C(NC(=O)C1CCN(c2ccc(N3CCCCC3)nn2)CC1)c1cccs1 (stereo not given)	1	-8
SMILES	mHTT-CaM PPI inh	Pf apPOL inh
CCN1CCN(c2ncc3c(n2)CCN(Cc2cccc(C)c2)C3)CC1	79*	-2
Oc1ccc(/C=C/c2nc(-c3ccccc3O)n(-c3ccccc3)n2)c(O)c1	96*	-77
CC(C)N1Cc2cc(C(=O)NCCc3cccs3)sc2C1	3	-2
Cc1ccc2nc(-c3cc(N=Cc4ccc([N+](=O)[O-])cc4)ccc3O)[nH]c2c1	55*	1
Cc1nc(C2CCCN(Cc3cccc4[nH]ccc34)C2)n[nH]1 (stereo not given)	18	-7
CCCCc1ccc(NC=C(C#N)C(=O)OC)c(C)c1	x	-7
C=CCN1C(=O)/C(=C2\SC(N3CC(C)OC(C)C3)=NC2=O)c2cc(Br)ccc21 (stereo not given)	54*	x
Cc1ccc(NC(=O)Cn2nc(C(F)(F)F)c(Cl)c2C)cc1C	3	-2
C=CCn1c(=N)n(CC(=O)c2ccc(Cl)c(Cl)c2)c2ccccc21	-46	-4
COc1cc(-c2nc(NCc3ccc(F)cc3)c3ccccc3n2)cc(OC)c1OC	88*	16
CC(=O)N1CCN(c2nc3c(s2)CC(C(=O)NC2CCCCCC2)CC3)CC1 (stereo not given)	13	-6
CCOc1ccc(CN2CCc3nc(Nc4ccccc4)ncc3C2)cc1OC	-6	-2
Cc1ccc(S(=O)(=O)NCCC2CCN(C(=O)c3ccccc3)CC2)cc1	46	3
O=c1cc2oc3cc(O)c(O)cc3c(-c3ccccc3O)c-2cc1O	85*	i
COc1cc(C2C(C#N)=C(N)N(c3ccccc3)C3=C2C(=O)CCC3)cc(OC)c1OC (stereo not given)	10	-2
CCN1CCN(C/C=C/c2ccccc2[N+](=O)[O-])CC1	1	-7
Cc1cc(C2C(C#N)=C(N)N(c3ccc(F)cc3)C3=C2C(=O)CCC3)c(C)s1 (stereo not given)	12	-2
O=C(Nc1c2c(nn1-c1ccc(F)cc1)CSC2)c1cccs1	51*	-10
O=C1CCN(Cc2ccc(O)cc2)CCN1[C@H](CO)Cc1ccccc1	-4	-1
COc1nc(-c2cccs2)cc(-c2ccc(C)cc2)c1C#N	-36	53*
